Bioassay records: PubChem BioAssay, several laboratories
FXN GAA850 act – FXN promoter activators, primary screen, cell-based, luciferase luminescence, HEK293 lucGAA850; activation, % at 6 µM; HEK293 lucGAA850 FXN promoter luciferase reporter, 24 h; percent of 10 µM SAHA response; 360,000 tested, 0.56% active;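 active means activation above the average of all compounds screened plus 3 SD, cutoff fixed separately per campaign, cut at about 7.5% in these data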;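 further: 0% = DMSO wells and 100% = 10 µM SAHA wells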
HSF1 activator – HSF-1 activators, primary screen, NIH3T3-HGL cells, MG132 stress, luminescence, single point. activation, % at 9 µM. AID 504408, 2011. 300,000 tested, 1.7% active. NIH3T3-HGL HSF-1 luciferase reporter, 8 h; 100% = twice DMSO control signal;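 active means mean replicate activation of at least 50% with a set share of replicates each reaching 50%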;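 further: 0% = median of the neutral control wells and 100% = twice that signal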
AHR act – AHR activators, primary screen, cell-based, luminescence, luciferase reporter, human; Aryl hydrocarbon receptor (Homo sapiens), P35869; AHR-responsive luciferase reporter cells; activation, % at 5 µM; 320,000 tested, 2.5% active; in the data active means activation above about 47%;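 further: 0% = vehicle wells and 100% = reference agonist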
HSF1 inhib – HSF1 inhibitors in luciferase reporter cells, primary screen, cell-based, NIH3T3, luminescence | activity change, negative = inhibition, % at 7.5 µM (by protocol) | NIH3T3-HGL HSE-luciferase, MG132-induced, luminescence 8 h; hits give low values | 300,000 tested, 0.77% active;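 active means more than half of replicate wells show activity change below -50%, luminescence cut by over half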;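 further: luciferase reports HSF-1 transcriptional activity via heat shock element; 0% = median of DMSO wells and -100% = zero luminescence signal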
DAX1 inh – DAX1 (NR0B1) inhibitors, primary screen, cell-based, HEK293, Gal4-DAX1, luciferase luminescence; Nuclear receptor subfamily 0 group B member 1 (Homo sapiens), P51843; HEK293 Gal4-DAX1 luciferase reporter; inhibition, % at 6.75 µM; 340,000 tested, 0.99% active;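 active means inhibition above the mean over all tested compounds plus 3 SD, cut at about 4.2% in these data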;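 further: 0% = DAX1-transfected cells with DMSO and 100% = empty-vector control cells with DMSO; inhibition shows as a rise in luminescence from relieved DAX1 repression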
Starred values were filed as active, the others as inactive; · = not tested or not shown. In the library only some 5.4% were active in any assay of this set; here they are far more common.

SMILES	FXN GAA850 act	HSF1 activator	AHR act	HSF1 inhib	DAX1 inh
Cc1cc(C(=O)Nc2ccncc2)c2ccccc2n1	-0.4	9.8	8.3	0.5	2.0
CCOCC(=O)Nc1c(C(=O)Nc2ccc3c(c2)OCCO3)oc2ccccc12	4.2	37.5	64.9*	11.7	0.1
CC(/C=C\C=C\c1ccccc1)=N\NC(=O)c1cncc(Br)c1	1.3	15.0	45.6	-3.3	-0.4
CCOc1cc(NC(=O)CC(C)C)c(OCC)cc1NC(=O)CCn1nnc2ccccc21	0.7	56.9*	1.7	12.5	1.9
O=S(=O)(NCCc1c[nH]c2ccccc12)c1ccc(F)cc1	0.9	·	·	·	0.3
O=C(NCCN1CCN(C(=O)c2ccc(Br)cc2)CC1)c1ccc(Br)cc1	0.9	67.8*	4.3	42.5	-0.1
C=CCNC(=O)COc1c(C)ccc(C)c1C	-3.1	9.3	2.0	-1.3	0.6
